# Data reported in PubChem BioAssay (NCATS).
# Records with an inconclusive call do not appear. A call without a number means that no potency is given here. A number with no mark means an inactive call. The source made the active and inactive calls. The call rests on the fitted dose curve; in most records, active means well fitted curve in the direction sought with a large enough effect; inconclusive means small, poorly fitted or top-dose-only effect, or another doubt; inactive means no such curve, though single readings can be large; an effect the other way counts as inactive or inconclusive.
# Tests used:
# [1] = system: Zika virus NS2B-NS3 protease (unlinked); assay: Optimization of GU AMC qHTS for Zika virus inhibitors: Unlinked NS2B-NS3 protease assay (AID 1347151); further: nearly all actives have a fitted effect of over 80% in size; further: potency means the concentration at half of the fitted maximal effect; on activity change, negative = inhibition: series mostly up to about 52 µM
# Outline: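 In this qHTS, compounds acted on 25 nM unlinked Zika NS2B–NS3 in pH 8.0 Tris/Tween buffer. Cleavage of an AMC peptide ran 15 min at room temperature, to about 20% conversion.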
# [2] = system: Zika virus NS2B-NS3 protease; assay: Primary screen GU AMC qHTS for Zika virus inhibitors (AID 1347154); further: nearly all actives have a fitted effect of over 70% in size
# Outline: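 Unlinked Zika NS2B hydrophilic domain–NS3 protease complex at 25 nM in 10 mM Tris-HCl pH 8.0, 0.01% Tween 20, with an AMC peptide substrate. Fluorescence change (340/450 nm) over 15 min at room temperature, normalized to controls, fitted to 4-parameter Hill.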
# [3] = system: Zika virus NS2B-NS3 protease (linked construct); assay: Primary screen NINDS Rhodamine qHTS for Zika virus inhibitors (AID 1347160); further: nearly all actives have a fitted effect of over 55% in size
# Outline: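 Purified NS2B-NS3 protease with the NS2B hydrophilic domain joined by a flexible linker (25 nM) in 10 mM Tris-HCl pH 8.0, 0.01% Tween 20, preincubated 15 min at RT with compound; Rhodamine110 peptide substrate 1.5 µM; fluorescence change over 15 min; 4-parameter Hill fit.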
# [4] = system: Zika virus NS2B-NS3 protease (linked construct); assay: Confirmatory screen NINDS AMC qHTS for Zika virus inhibitors (AID 1347152); further: potency means the concentration at half of the fitted maximal effect; nearly all actives have a fitted effect of over 70% in size
# Outline: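 Concentration-response confirmation used the NINDS linked protease (NS2B hydrophilic domain joined to NS3 protease domain), 1 nM, with a 15-min compound preincubation. Substrate, Nle-KRR-AMC at 10 microM, was read by UV fluorescence before and after 15 min.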
# [5] = system: Zika virus NS2B-NS3 protease (unlinked complex); assay: Primary screen GU Rhodamine qHTS for Zika virus inhibitors: Unlinked NS2B-NS3 protease assay (AID 1347159); further: nearly all actives have a fitted effect of over 60% in size; further: potency means the concentration at half of the fitted maximal effect
# Outline: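 Noncovalent NS2B hydrophilic domain/NS3 protease complex (25 nM final) in 10 mM Tris-HCl pH 8.0, 0.01% Tween 20, preincubated 15 min with compounds (up to 114 microM), then 1.5 microM Rhodamine110 substrate. Fluorescence change over 15 min fitted to 4-parameter Hill.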
# [6] = system: Zika virus NS2B-NS3 protease (linked); assay: 384 well plate NINDS AMC confirmatory qHTS for Zika virus inhibitors (AID 1347163);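 further: linked protease at 5 30 or 60 nM final depending on run; fluorescence of AMC released from Ac-VKTGKR-AMC peptide cleaved by the protease; top concentration of the series differs between compounds; nearly all actives have a fitted effect of over 50% in size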
# Outline: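 Linked NS2B-NS3 protease (final 5 nM, 30 nM or 60 nM) was preincubated with compounds (final up to 1 mM) for ~15 minutes. Ac-VKTGKR-AMC substrate (final 30 microM) then reacted for 25 minutes at room temperature in the dark. Fluorescence (ex 355/em 460 nm) was normalized to no-enzyme and no-inhibitor controls.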
compound,measurement,setting,value
C[C@]12C[C@H](O)[C@H]3[C@@H](CCC4=CC(=O)CC[C@@]43C)[C@@H]1CC[C@@H]2C(=O)CO,Potency,[1],inactive
same,Potency,[2],inactive
O=C(O)CN1C(=O)c2cccc3cccc(c23)C1=O,Potency,[2],inactive
COc1ccc(Cl)cc1C(=O)NCCc1ccc(S(=O)(=O)NC(=O)NC2CCCCC2)cc1,Potency,[1],inactive
same,Potency,[2],inactive
same,Potency,[3],inactive
CC(C)(O)c1ccccc1CC[C@@H](SCC1(CC(=O)O)CC1)c1cccc(/C=C/c2ccc3ccc(Cl)cc3n2)c1,Potency,[4],27.1 µM (active)
same,Potency,[5],3.16 µM (active)
same,Potency,[6],inactive
NC(N)=NCCC[C@H](N)C(=O)O,Potency,[1],inactive
same,Potency,[2],inactive
CN1CCC[C@@H]1Cc1c[nH]c2ccc(CCS(=O)(=O)c3ccccc3)cc12,Potency,[1],inactive
same,Potency,[2],inactive
same,Potency,[5],inactive
same,Potency,[3],inactive
CCN(CC)C(C)CN1c2ccccc2Sc2ccccc21 (stereo unspecified),Potency,[2],inactive
CCC(=O)c1ccc(O)cc1,Potency,[2],inactive
Oc1cccc(O)c1,Potency,[2],inactive
C[C@@H]1CCN(C(=O)[C@H](CCCN=C(N)N)NS(=O)(=O)c2cccc3c2NC[C@H](C)C3)[C@@H](C(=O)O)C1,Potency,[2],inactive
CCN(CC)CCCC(C)Nc1c2ccc(Cl)cc2nc2ccc(OC)cc12 (stereo unspecified),Potency,[1],23.8 µM (active)
same,Potency,[5],inactive
same,Potency,[3],inactive
CNC(=O)Oc1ccc2c(c1)[C@]1(C)CCN(C)[C@@H]1N2C,Potency,[1],inactive
same,Potency,[2],inactive
same,Potency,[5],inactive
same,Potency,[3],inactive
CN1[C@@H]2CC(OC(=O)[C@H](CO)c3ccccc3)C[C@H]1[C@@H]1O[C@@H]12 (stereo partly specified),Potency,[2],inactive
NC(=O)c1ncn([C@@H]2O[C@H](CO)[C@@H](O)[C@H]2O)c1N,Potency,[2],inactive
CC1=C(CC(=O)O)c2cc(F)ccc2/C1=C\c1ccc(S(C)(=O)=O)cc1,Potency,[1],inactive
same,Potency,[2],inactive
Cc1ncc([N+](=O)[O-])n1CC(O)CCl (stereo unspecified),Potency,[2],inactive
CC1=C(CC(=O)O)c2cc(F)ccc2/C1=C\c1ccc(S(C)=O)cc1 (stereo unspecified),Potency,[1],inactive
same,Potency,[2],inactive
CCN(CC)CCNC(=O)c1cc(Cl)c(N)cc1OC,Potency,[1],inactive
same,Potency,[2],inactive
same,Potency,[5],inactive
same,Potency,[3],inactive
COc1cc(C(=O)N2CCOCC2)cc(OC)c1OC,Potency,[2],inactive
C[C@H](NC(CCc1ccccc1)C(=O)O)C(=O)N1CCC[C@H]1C(=O)O (stereo partly specified),Potency,[1],inactive
same,Potency,[2],inactive
CC(C)NC[C@H](O)c1ccc(O)c(O)c1,Potency,[1],inactive
same,Potency,[2],inactive
O=C1O[C@H]([C@@H](O)CO)C(O)=C1O,Potency,[2],inactive
CC(C)(C(=O)O)c1ccc(C(O)CCCN2CCC(C(O)(c3ccccc3)c3ccccc3)CC2)cc1 (stereo unspecified),Potency,[1],inactive
same,Potency,[2],inactive
same,Potency,[5],inactive
same,Potency,[3],inactive
[O-][n+]1cccc(CO)c1,Potency,[2],inactive
CC[C@@]1(c2ccccc2)NC(=O)N(C)C1=O,Potency,[2],inactive
C#CCN(C)Cc1ccccc1,Potency,[1],inactive
same,Potency,[2],inactive
CC12CCC(CC1)C(C)(C)O2,Potency,[2],inactive
O=C(O)CC(O)C(=O)O (stereo unspecified),Potency,[2],inactive
CC1(C)S[C@@H]2[C@H](NC(=O)Cc3ccccc3)C(=O)N2[C@H]1C(=O)O (tested in a mixture with another compound),Potency,[2],inactive
CC(C)c1c(C(=O)Nc2ccccc2)c(-c2ccccc2)c(-c2ccc(F)cc2)n1CC[C@@H](O)C[C@@H](O)CC(=O)O,Potency,[1],inactive
same,Potency,[2],inactive
same,Potency,[3],inactive
NCCNCCNCCNCCN,"activity change, negative = inhibition",[2],-0.671% [at 6.83 µM]
C[C@H]1O[C@H](O[C@H]2[C@H](O)[C@@H](O)[C@@H](O[C@H]3[C@H](O)[C@@H](O)[C@H](O)O[C@@H]3CO)O[C@@H]2CO)[C@H](O)[C@@H](O)[C@@H]1N[C@H]1C=C(CO)[C@@H](O)[C@H](O)[C@H]1O,Potency,[2],inactive
CC(CN(C)C)CN1c2ccccc2CCc2ccccc21 (stereo unspecified),Potency,[1],inactive
same,Potency,[2],inactive
CC(C(O)c1ccc(O)cc1)N1CCC(Cc2ccccc2)CC1 (stereo unspecified),Potency,[1],inactive
same,Potency,[2],inactive
same,Potency,[5],inactive
same,Potency,[3],inactive
CCCCc1ncc(/C=C(\Cc2cccs2)C(=O)O)n1Cc1ccc(C(=O)O)cc1,Potency,[1],inactive
same,Potency,[2],inactive
same,Potency,[5],inactive
same,Potency,[3],inactive
Cc1cc(N)c2ccccc2[n+]1CCCCCCCCCC[n+]1c(C)cc(N)c2ccccc21,Potency,[1],23.8 µM (active)
same,Potency,[5],inactive
same,Potency,[3],inactive
CC(=O)CCC(=O)O,Potency,[2],inactive
OC[C@H]1O[C@@H](O[C@@H]2[C@@H](CO)O[C@](O)(CO)[C@H]2O)[C@H](O)[C@@H](O)[C@H]1O,Potency,[2],inactive
CN(N=O)C(=O)N[C@@H]1[C@@H](O)[C@H](O)[C@@H](CO)O[C@@H]1O,Potency,[2],inactive
CC/C=C(\C(=O)N[C@@H]1C(=O)N2C(C(=O)OCOC(=O)C(C)(C)C)=C(COC(N)=O)CS[C@H]12)c1csc(N)n1,Potency,[2],inactive
same,Potency,[5],inactive
same,Potency,[3],inactive
OCC(O)CN1CCN(c2ccccc2)CC1 (stereo unspecified),Potency,[2],inactive
same,Potency,[5],inactive
same,Potency,[3],inactive
